Compounds without any hit were thinned out: in the full panel of roughly 83,000, 20% have a hit.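 Negative percent growth values reflect cell death: -40 means 40% of the cells present at the start died, and -100 means all died.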 The source made the active and inactive calls.
These molecules were tested on HL-60(TB) leukemia (assay: NCI-60 one-dose screen, 48 h (100 = growth as untreated, 0 = no growth, -100 = all killed)). Details: 10 µM unless noted.
Procedure: Growth inhibition of the HL-60(TB) human tumor cell line is measured as a screen for anti-cancer activity. Cells are grown in 96 well plates and exposed to the test compound for 48 hours. Compounds are tested at a single concentration, which is 10^-5 M for most compounds. The reported endpoint is percent growth (GI% or GIPRCNT), where numbers from 0 - 100% represent growth inhibition, and numbers from -100% - 0 represent cell death. For example, a value of 40 represents 60% growth inhibition. A value of 0 means no net growth occurred over the course of the experiment. A value of -40 indicates 40% of cells at the beginning of the experiment died by the end of the experiment. A value of -100 means all cells are dead at the end of the experiment.
NCI-60 Human Tumor Cell Lines Screen was performed using the standard one-dose NCI protocol, which is described in more detail at https://dtp.cancer.gov/discovery_development/nci-60/default.htm.
Compounds with GIPRCNT values below 10 were considered active. Activity score was based on GIPRCNT using the following formula: […]
Score is 0 for GIPRCNT values of 100 or above, 50 for GIPRCNT values of 0, and 100 for GIPRCNT values of -100.
In the case of `COC(=O)c1c(C)c2n(c1C)C(=O)C(c1ccccc1)=C2`, the growth is reported as 67% (inactive).
With `O=C(O)/C(Br)=C/c1c[nH]c2ccc(Br)cc12` the growth was 96.9% (inactive).
`N#CCCc1c[nH]c2ccccc12` was tested, and the growth was 99.3% (inactive).
For `CCOC(=O)c1c2c(n(-c3ccc(C#N)cc3)c1-c1ccccc1)C=CCC2`, the growth was 82.9% (inactive).
With `FC(F)(F)c1cc(Nc2ccc3cc(OCCCN4CCOCC4)ccc3n2)ccc1Cl` the growth was 29% (inactive).
`Cc1cc(=O)oc2cc(Oc3nc(-c4ccc(Cl)cc4)cn4c(-c5ccc(Cl)cc5)cnc34)ccc12` was tested, and the growth was 86.8% (inactive).
For `Cn1cc(-c2csc(-c3cn(CCCN4CCOCC4)c4ccccc34)n2)c2cccnc21`, the growth was 70.9% (inactive).
In the case of `Cc1ccc(Cl)cc1N1CCN(C(=O)[C@@H]2C[C@@H]2c2ccc(F)cc2)CC1`, the growth is reported as 69.9% (inactive).
`CC(C)(C)[Si](C)(C)OC1[C@@H](CNC(=O)NC(=O)CCl)O[C@@H](n2cnc3c(N)ncnc32)[C@H]1O[Si](C)(C)C(C)(C)C` (stereo not given in full) was tested, and the growth was -64.2% (active).
With `CC(C)[C@H]1CCC2=C3CC[C@]45OC(=O)[C@@]6(CCC(C)(C)C[C@H]64)CC[C@@]5(C)[C@]3(C)CC[C@@]21C` the growth was 3.99% [100 µM] (active).
`O=C(CCSc1nnc2n(Cc3ccccc3)c(=O)c3c4c(sc3n12)CCCC4)N1CCN(c2ccccc2)CC1` was tested, and the growth was 106% (inactive).
For `COc1ccc2c(c1)OC13Oc4cc(OC)ccc4C=C1CCCC3=C2`, the growth was 7.56% (active).
With `CC(CN)[C@@H]1CC[C@]2(CO)CC[C@]3(C)[C@H](CC[C@@H]4[C@@]5(C)CCC(NCCO)C(C)(C)[C@@H]5CC[C@]43C)[C@@H]12` (stereo not given in full) the growth was 60% (inactive).
For `COc1cc(CCC[P+](c2ccccc2)(c2ccccc2)c2ccccc2)c(OC)c2c1OCO2`, the growth was 13.6% (inactive).
`CS(=O)(=O)c1ccc(NC(=O)c2ccccc2)nc1` was tested, and the growth was 67.5% (inactive).
In the case of `O=c1c2cc(F)cc(Cl)c2sc2c(NCCCNCCO)nc3ccccc3c12`, the growth is reported as 77.1% (inactive).
With `Cc1cccc(-n2c(C)nc3ccc(N4CCCNC4=O)cc3c2=O)c1` the growth was 109% (inactive).
With `COc1cc(C(=O)c2c(N)ncn2-c2ccccc2)cc(OC)c1OC` the growth was 77.5% (inactive).
`Clc1ccc(-c2cn(-c3ccccc3)c(-c3ccccc3)n2)c(Cl)c1` was tested, and the growth was 52.1% (inactive).
In the case of `O=[N+]([O-])c1ccc(OCCCOc2ccccc2)cc1`, the growth is reported as 95.5% (inactive).
With `S=C1CC(=S)NC(=S)N1` the growth was 131% (inactive).
With `COc1ccc(/C=N\NC(=O)c2ccncc2)cc1O` the growth was 97.9% (inactive).
With `COc1cc(C(=O)c2c(-c3ccccc3)oc3c(OC)cccc23)cc(OC)c1OC` the growth was -6.56% (active).
In the case of `NC(=O)SCC(=O)NNc1ccccc1`, the growth is reported as 101% (inactive).
`O=C(CCOCCNC(=O)COc1ccc2c(c1)OCC(c1ccc(F)cc1)C2=O)NCCCC(O)(P(=O)(O)O)P(=O)(O)O` (stereo not given) was tested, and the growth was 104% (inactive).
In the case of `O=[N+]([O-])c1ccccc1N1CCNCC1`, the growth is reported as 80.1% (inactive).
In the case of `N/C(=N\c1nc2ccccc2s1)NC(=O)Nc1ccccc1`, the growth is reported as 12.8% (inactive).
`O=C(O)c1cn(C2CC2)c2cc(N3CCN(S(=O)(=O)c4ccc(Cl)c(Cl)c4)CC3)c(F)cc2c1=O` was tested, and the growth was -38.3% (active).
With `CN(C)c1ccc(C(C#N)(c2ccccc2)c2ccc(N(C)C)cc2)cc1` the growth was 61.9% (inactive).
`CCCCOC(=O)c1cc(O)c(O)c(O)c1` was tested, and the growth was 24.7% (inactive).
With `O=C(O)CC(C(=O)O)/C(=C\c1ccccc1)c1ccccc1` (stereo not given) the growth was 107% (inactive).
`O=C(CI)NCCNc1cccc2c(S(=O)(=O)O)cccc12` was tested, and the growth was 105% (inactive).
With `C=C(C)[C@@H]1CCC[C@]2(C(=O)OC)CC[C@]3(C)[C@@H](CC[C@@H]4[C@@]5(C)CCCNC(C)(C)[C@@H]5CC[C@]43C)[C@@H]12` the growth was 96.7% (inactive).
`CCCCCCCCn1ccc2cc(NC(=O)Cn3cc(CN4CCN(CC)CC4)nn3)ccc21` was tested, and the growth was 63.9% (inactive).
`COc1ccc(-c2cncn2-c2ccc(-c3nc4cc(OC)c(OC)c(OC)c4s3)cc2)cc1N` was tested, and the growth was 27.8% (inactive).
With `COc1ccc2c(c1)C(=O)/C(=C/c1ccc([N+](=O)[O-])s1)O2` the growth was -10.7% (active).
With `O=C1C(=O)c2c(nc3ccc(Br)cn23)-c2ccccc21` the growth was -58.2% (active).
In the case of `c1ccc(C2NCCNC2c2ccccc2)cc1` (stereo not given), the growth is reported as 103% (inactive).
`CCCN(CCC)C(=O)[C@H](CC)[C@@H]1CC[C@@H](C)[C@@H]([C@H](C)[C@@H](O)[C@@H](C)C(=O)[C@H](CC)C2O[C@]3(C=C[C@@H](O)[C@]4(CC[C@@](C)([C@H]5CC[C@](O)(CC)[C@H](C)O5)O4)O3)[C@H](C)C[C@@H]2C)O1` (stereo not given in full) was tested, and the growth was -47.7% (active).
For `Nc1nc(Cl)cc(NCc2ccc(CNc3cc(Cl)nc(N)n3)cc2)n1`, the growth was 78.7% (inactive).

— PubChem BioAssay (NCI)
